The target of this assay is Pantothenate synthetase (Mycobacterium tuberculosis (strain ATCC 25618 / H37Rv)) (UniProt P9WIL5). Briefly: Recombinant Mtb pantothenate synthetase (PanC) inhibitors, coupled enzyme, confirmatory (AID 375).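 Note: 0% = full reaction with vehicle and 100% = no enzyme background.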 As to conditions: coupled enzyme assay; at 10 µM, hits give high values.

Values without a mark were called inactive. The rule behind the calls is not given here.

Chain of Pantothenate synthetase (Mycobacterium tuberculosis (strain ATCC 25618 / H37Rv)) (P9WIL5 whole entry, looked up): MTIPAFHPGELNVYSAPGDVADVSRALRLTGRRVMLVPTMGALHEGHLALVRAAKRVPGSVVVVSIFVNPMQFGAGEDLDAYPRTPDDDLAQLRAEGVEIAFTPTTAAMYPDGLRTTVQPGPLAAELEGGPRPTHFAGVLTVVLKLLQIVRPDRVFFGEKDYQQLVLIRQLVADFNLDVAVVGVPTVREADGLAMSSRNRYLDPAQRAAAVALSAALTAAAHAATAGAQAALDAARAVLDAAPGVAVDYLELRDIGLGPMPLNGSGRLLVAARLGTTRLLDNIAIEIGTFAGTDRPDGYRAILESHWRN

As to `Cc1onc(-c2ccccc2)c1C(=O)Nc1sc2c(c1C(N)=O)CCC2`, the inhibition is 5%. For `COc1ccccc1-c1cn[nH]c(=S)n1` the value was 11%; for `Cc1nn(-c2nc3ccccc3[nH]2)c(N)c1-c1ccccc1`, 8%; for `Cc1cc(C2C(C#N)=C(N)SC(N)=C2C#N)c(C)s1`, 0%. As to `O=C1CCCc2c1nn(-c1ccccc1)[n+]2[O-]`, the inhibition was 0%. For `O=C(Nc1cccnc1)c1ccc2c(c1)OCO2` the value was 0%; for `O=C(CSc1ncnc2ccccc12)N1CCN(c2ccccc2)CC1`, 0%.

In the case of `CCc1c(C)c2ccc(OCC(=O)OC)cc2oc1=O`, the inhibition was 0%. For `Cc1ccnc(NC(=O)C2CCCN(S(=O)(=O)c3cnc[nH]3)C2)c1` (stereo not given), the inhibition is 0%.

Consider `Cc1ccc(N2C(=O)c3ccccc3C2Nc2cccnc2)nc1` (stereo not given), for which the inhibition is 1%.

For `N#Cc1c(NC(=O)c2ccc(Br)o2)n(-c2ccccc2)c2nc3ccccc3nc12`, the inhibition is 2%. Under `COC(=O)c1cc(=O)n(Cc2ccc3c(c2)OCO3)c(=Nc2ccccc2)s1` stands 7%; under `Cn1c(SCC(N)=O)nnc1C1CCN(C(=O)NCc2ccccc2)CC1`, 0%. Under `C=CCOc1nc2c(c(=O)n(C)c(=O)n2C)n1Cc1c(Cl)cccc1Cl` stands 1%. Under `COc1cc2[nH]c(=O)n(CCC(=O)N3CCc4ccccc4C3)c(=O)c2cc1OC` stands 0%; under `CCOC(=O)CC1=C(C(=O)OCC)C(c2ccc(C)o2)C(C#N)=C(N)O1` (stereo not given), 0%. As for `COc1ccc2c(c1)C1(C)CC(C)(C)N2C(=O)N1c1ccccc1` (stereo not given), the inhibition is 4%. Under `C[C@H](NC(=O)Nc1ccccc1F)C(=O)O` stands 2%; under `O=C(NCCC1=CCCCC1)c1cc2c(s1)CS(=O)(=O)C2`, 1%; under `CN(Cc1ccccc1)c1nc2c(c(=O)[nH]c(=O)n2C)n1Cc1ccccc1Cl`, 3%. Under `CC(C)Sc1nc(N2CCCC2)c2c(c1C#N)CC(C)(C)OC2` stands 0%. For `CC(Sc1n[nH]c(=O)[nH]c1=O)C(=O)OCc1ccccc1` (stereo not given) the value was 2%.

For `Cc1onc(-c2ccccc2)c1C(=O)NCc1cccnc1`, the inhibition was 10%. Under `C[C@H](CCC(=O)O)[C@H]1CC[C@H]2[C@@H]3C(=O)C[C@@H]4CC(=O)CC[C@]4(C)[C@H]3CC(=O)[C@]12C` stands 2%. Under `O=C(Cn1c(=O)oc2ccccc21)N1CCN(c2ccccc2)CC1` stands 0%; under `COc1cc(CC(=O)Oc2ccc3c(c2)OCO3)cc(OC)c1OC`, 0%. For `CC1CCN(C(=O)CSc2nnc(Cc3cc(=O)[nH]c(=O)[nH]3)n2-c2ccc(Cl)cc2)CC1` the value was 4%; for `Nc1nonc1NC(=O)CSc1nc2ccccc2s1`, 0%; for `CCOC(=O)CSc1nnc(-c2ccc(Cl)cc2Cl)o1`, 2%. With `COc1ccc(Cn2c(=O)[nH]c3cc(C(=O)NCCCN4CCCC4)ccc3c2=O)cc1`, the inhibition was 5%. Under `CC(=O)/C(C[N+]1(C)CCCCC1)=N\O` stands 3%; under `Cc1ccc(C2c3sc(=O)[nH]c3SC3C(=O)NC(=O)C32)cc1` (stereo not given), 0%. For the molecule `CC(=O)Nc1sc2c(c1CN1CCN(c3ccccn3)CC1)CCCC2`, the inhibition was 2%.

For the molecule `Cc1ccccc1NC(=O)CSc1nc(N)c(C#N)c(-c2cccs2)c1C#N`, the inhibition was 0%. Under `CCOCCn1c(CN2CCN(c3cccc(Cl)c3)CC2)nc2c1c(=O)n(C)c(=O)n2C` stands 4%; under `CC(C)CC1NC(=O)N(CC(=O)N2CCN(S(=O)(=O)c3ccc(Cl)cc3)CC2)C1=O` (stereo not given), 0%. `O=C(Nc1ccccc1)C1=C(O)CC(c2ccoc2)CC1=Nc1ccccc1` (stereo not given): the inhibition is 0%. Under `Cc1cccc(CN2CCC(CNC(=O)C3CCCN(S(=O)(=O)c4cnc[nH]4)C3)CC2)c1` (stereo not given) stands 0%; under `O=C(c1nn2cccnc2c1Cl)N1CCN(c2ccccc2)CC1`, 6%. In the case of `COc1cccc(NC(=O)N2CCCC2C(=O)Nc2ccc3c(c2)OCO3)c1` (stereo not given), the inhibition was 4%.

With `CC(=O)N1CCN=C1SCc1ccc(Br)cc1`, the inhibition is 4%. Under `CC1Cc2nc(SCC(=O)N3CCCc4ccccc43)n(C)c(=O)c2S1` (stereo not given) stands 1%; under `Cn1c(=O)c2c(nc(SCCOc3ccc4ccc(=O)oc4c3)n2C)n(C)c1=O`, 0%; under `Cc1ccc(/C(O)=C2/C(=O)C(=O)N(Cc3ccco3)C2c2cccs2)cc1` (stereo not given), 0%. As to `COc1ccccc1N1CCN(C(=O)C2CC=CCC2C(=O)O)CC1` (stereo not given), the inhibition was 14%. For `CC(C)[C@H](NC(=O)OC(C)(C)C)c1nnc(SCC(=O)Nc2ccc(Br)cc2)o1` the value was 0%; for `CCCCn1c(SCc2ccc(Cl)cc2)nc2c1c(=O)[nH]c(=O)n2C`, 6%.

On to `Nn1c(SCC(=O)NC2CCCCC2)nnc1C1CC1`, for which the inhibition is 0%. Under `COC(=O)c1cc(Br)c(=O)n(CCc2ccc(F)cc2)c1` stands 0%; under `O=C(Nc1ccc(NC(=O)C2CC2)cn1)c1ccccc1Cl`, 0%. Under `O=C(CN1C(=O)NC(Cc2ccccc2)C1=O)Nc1ccccc1` (stereo not given) stands 0%; under `CCOCCCNC(=O)c1cc2sc(Cl)cc2n1CC`, 0%; under `COc1ccc(NC(=O)Nc2ccccc2C)c(OC)c1`, 0%. Under `CCCCCn1c(CN(C)Cc2ccccc2)nc2c1c(=O)n(C)c(=O)n2C` stands 1%.

On to `Cc1nc2sc(C(c3cccs3)N3CCOCC3)c(O)n2n1` (stereo not given), for which the inhibition was 0%. For the molecule `COc1ccc(NC(=O)CSc2ccccn2)cc1OC`, the inhibition is 0%.

Regarding `CCOC(=O)N1CCN(C(=O)Cn2ncn3nc(-c4cccs4)cc3c2=O)CC1`, the inhibition is 0%. For `Cc1cc(C)nc(-n2nc(C)cc2NC(=O)c2ccc(Br)o2)n1` the value was 0%; for `O=C(CCCCCN1C(=O)CCC1=O)NCc1ccccc1`, 11%.

Regarding `Cc1noc(C)c1COC(=O)c1ccccc1Oc1ccccc1`, the inhibition was 0%. Under `CCOC(=O)c1sc(N2C(=O)C(O)=C(C(=O)c3ccco3)C2c2ccccc2)nc1C` (stereo not given) stands 0%; under `Nc1nc(N2C(=O)C3CC=CCC3C2=O)nn1-c1ccccc1` (stereo not given), 0%; under `O=C(Nc1nc2c(s1)CCCC2)C1COc2ccccc2O1` (stereo not given), 0%. Under `Cc1cc(C)nc(SC2=CS(=O)(=O)c3ccccc32)n1` stands 0%. Under `COCCOC(=O)C1=C(C)NC(=O)CC1c1cc2c(cc1Br)OCO2` (stereo not given) stands 1%; under `COc1cc(C(=O)OC(C)CN2CCCC2)cc(OC)c1OC` (stereo not given), 4%; under `CC(C)c1nc(N2CCN(C(=O)c3ccco3)CC2)c2c3c(sc2n1)CCCC3`, 1%. Take `CCOC(=O)C1=C(c2ccccc2)N2CCN=C2S1`: the inhibition was 3%. For `CCOC(=O)Cn1c(=O)c(-c2ccccc2N)nc2ccccc21`, the inhibition was 3%.

In the case of `c1ccc(-n2cnc3cc(NCc4ccccn4)ccc32)cc1`, the inhibition was 0%. Under `CCOc1ccc(-c2nc(N)ncc2-c2ccccc2)c(O)c1` stands 0%; under `COc1cccc(N2CCN(CC(=O)Nc3nnc(-c4ccccc4)s3)CC2)c1`, 3%; under `O=C(Nc1ccc2c(c1)OCO2)C(c1ccccc1)N1CCC2(CC1)OCCO2` (stereo not given), 0%. Under `COc1ccccc1NC(=O)Cc1noc(CSc2cc(C)c3ccccc3n2)n1` stands 0%; under `CCOC(=O)Nc1ccc2c(c1)N(C(=O)OCCN(C)C)c1ccccc1CC2`, 3%; under `C=CCN(C(=O)CNS(=O)(=O)c1ccccc1)C(C(=O)NCCOC)c1ccncc1` (stereo not given), 0%. For `COc1ccccc1S(=O)(=O)Cc1ccc(C(=O)N2CCOCC2)o1`, the inhibition is 0%. For `C[C@]12CCC(=O)C=C1CC[C@@H]1[C@@H]2[C@@H](O)C[C@@]2(C)[C@H]1CC[C@]2(O)C(=O)CO` the value was 0%. With `CC1(C)CC(=O)C2=C(C1)OC(=O)C2(NC(=O)c1cccs1)C(F)(F)F` (stereo not given), the inhibition was 1%. Under `COc1cccc(C2CC(c3c(Cl)cccc3Cl)n3nc(N)nc3N2)c1` (stereo not given) stands 0%; under `c1ccc(-c2nc3ccccc3nc2-c2ccccn2)nc1`, 0%. Under `CCCCCOc1ccc(C2NC(=O)NC2=O)cc1` (stereo not given) stands 0%. As for `O=S(=O)(c1cccc(-c2nnco2)c1)N1CCCC1`, the inhibition is 0%. Under `O=C(OCc1nnc(-c2ccccc2)o1)C1=COCCO1` stands 0%; under `Cc1nc(C)c(C(=O)C2=C(O)C(=O)N(CCCn3ccnc3)C2c2ccccc2)s1` (stereo not given), 1%.

Regarding `Nc1cc(-c2ccccc2)ccc1O`, the inhibition is 1%. Turning to `Cc1ccc2cc(C#N)c(NCCCNC(=O)C3CCCO3)nc2c1` (stereo not given), the inhibition is 0%.

In the case of `Cc1nc(-c2coc3cc(OCC(=O)O)ccc3c2=O)cs1`, the inhibition is 0%.

With `Cc1onc(-c2ccccc2)c1C(=O)Nc1ccnn1C1CCCCC1`, the inhibition is 1%. For `Nc1nnnn1NCc1cccc(OCc2ccccc2)c1`, the inhibition is 0%. Under `Cc1csc(SCC(=O)NC(=O)NCc2ccccc2)n1` stands 9%; under `O=C(Cn1c(=O)[nH]c2ccsc2c1=O)N1CCN(c2ccc(F)cc2)CC1`, 0%; under `Cc1nnc(NS(=O)(=O)c2ccc(N)cc2)s1`, 0%.

As to `Cc1noc(C)c1S(=O)(=O)N1CCC(C(=O)N2CCN(Cc3ccc4c(c3)OCO4)CC2)CC1`, the inhibition is 0%. For `COC(=O)C(C)Sc1nc2c(c(=O)n1-c1ccccc1)SCC2` (stereo not given) the value was 0%; for `O=C(CSc1nnc(Cn2nnc(-c3ccccc3)n2)n1-c1ccccc1)Nc1ccc(F)cc1`, 1%; for `Cc1nc2c(C(=O)O)cnn2c(C)c1Cc1ccccc1F`, 0%. Take `Cc1onc(-c2c(Cl)cccc2Cl)c1C(=O)NCC1CCCO1` (stereo not given): the inhibition is 0%. Under `C1=Nc2c(NCc3ccccc3)ncnc2Oc2ccccc21` stands 0%. Take `CSc1ncc(Cl)c(C(=O)Nc2ccc(S(=O)(=O)N3CCOCC3)cc2)n1`: the inhibition is 0%.
